From PubChem BioAssay come the findings set out here.

Active and inactive are the calls of the source.

The target of this assay is NADPH oxidase 2 (Homo sapiens) (UniProt P04839). The assay can be described thus: compounds shifting NOX2 Amplex Red fluorescence – cell-based, HEK293-NOX2, PMA-stimulated, NOX inhibitor project, primary screen (AID 1159). Also: test concentration not given here. As to conditions: 45 min, higher = more signal, called active from +8 up or from −8 down.
NADPH oxidase 2 (Homo sapiens), sequence (P04839 whole entry, looked up): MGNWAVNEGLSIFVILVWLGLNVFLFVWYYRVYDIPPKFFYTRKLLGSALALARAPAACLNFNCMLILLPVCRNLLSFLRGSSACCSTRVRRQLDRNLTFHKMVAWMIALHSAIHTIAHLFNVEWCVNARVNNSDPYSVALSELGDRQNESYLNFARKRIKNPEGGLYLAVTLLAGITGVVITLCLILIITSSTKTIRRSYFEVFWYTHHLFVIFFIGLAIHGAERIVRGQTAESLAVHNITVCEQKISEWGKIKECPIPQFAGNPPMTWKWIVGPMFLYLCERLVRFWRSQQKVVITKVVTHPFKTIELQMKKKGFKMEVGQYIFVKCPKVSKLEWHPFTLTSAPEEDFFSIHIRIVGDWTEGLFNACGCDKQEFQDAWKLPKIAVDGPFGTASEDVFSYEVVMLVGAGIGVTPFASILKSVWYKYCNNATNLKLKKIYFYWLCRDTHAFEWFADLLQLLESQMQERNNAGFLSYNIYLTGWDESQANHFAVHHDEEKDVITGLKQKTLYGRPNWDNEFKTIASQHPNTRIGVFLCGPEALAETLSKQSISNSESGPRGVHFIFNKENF
Take `CC(C)OC(=O)C=C1C[C@@H](c2ccccc2C(F)(F)F)O[C@@H](c2ccccc2C(F)(F)F)O1`: the z-score is 0.441 (inactive).
Then `COCCCNC(=O)[C@@]1(Cc2ccccc2N=[N+]=[N-])N=C(c2ccc(OCCCO)cc2)O[C@H]1c1ccccc1N=[N+]=[N-]`, with -2.05 (inactive); and `O=C1C2C=CC(C(O)C3CCCCC3)N(Nc3ccc([N+](=O)[O-])cc3)C2C(=O)N1c1ccccc1` (centres undefined), with -1.03 (inactive); and `COCC(=C=CC[C@@H](O)c1ccccc1OCCO)C[C@@H](O)c1cc(Cl)cc(Cl)c1O`, with -0.19 (inactive).
The same measure for `O=C1c2ccccc2[C@](Cc2ccccc2I)(C(=O)NC2CC2)[C@H](c2ccc(CO)cc2)N1Cc1ccccc1`: -0.163 (inactive); for `CCOC(=O)C[C@H]1[C@H](OC(=O)Cc2ccc3c(c2)OCO3)[C@@H](NC(=O)c2ccc3ccccc3c2)c2cc(OCCCO)ccc2N1C(=O)c1ccccc1`: -0.363 (inactive).
The same measure for `C=CCNC(=O)[C@H]1[C@@H]2C(=O)O[C@@H](c3ccccc3)[C@@H](c3ccccc3)N2[C@@H](c2ccc(OCCO)cc2)[C@]12C(=O)N(C(=O)OCCOC)c1ccccc12`: 2.35 (inactive).
In the case of `CCOC(=O)C[C@H]1[C@H](OC(=O)Cc2ccc3c(c2)OCO3)[C@@H](NC(=O)c2ccc(-c3ccccc3)cc2)c2cc(OCCCO)ccc2N1C(=O)c1ccc2ccccc2n1`, the z-score is -2.09 (inactive).
As to `C=CCN1C(=O)[C@]2(O[C@H](CCO)[C@@H]([Si](C)(C)c3ccc(OC)cc3)[C@@H]2C)c2cc(N3C(=O)c4cccc5cccc3c45)ccc21`, the z-score is 0.924 (inactive).
